# Laboratory results taken from the OligoGym collection.
# Biological target: GTF2H5
# Test: pooled miR-30 sensor sort-seq; sequence = guide strand
# Conditions: shRNA
# Also: reference of the scale not given here.
row,Sequence,sensor-assay potency score (higher = more potent)
1,TAACCAATTCTGCTATTACAAA,-1.59
2,AATGATGAACTTCTTCCCCAGG,-1.25
3,TTCTGCTATTACAAAGACGTGA,-0.0161
4,TAATTCACCCACTCGCTCCTGG,0.481
5,TATTACAAAGACGTGAGTGTCA,0.236

# Biological target: GUCY2F
# Test: as above
# Conditions: shRNA
row,Sequence,sensor-assay potency score (higher = more potent)
1,TTTCACATCTTGATTTGTCAGT,-0.489
2,TTGGTCGTTGTTCTGCAGCCTC,-0.834
3,TAATATTGGTCTTCTTCCCTTT,-0.067
4,TAATCTGGAAGCTTACACTGGC,0.71
5,TTATAAAGTAAGCAAATCCATT,-1.1
6,TAAATTGAATTGTAGATGGTTC,-0.461
7,TTCCATTTCCATTTGAATCTGT,0.512
8,TAGATGGTTCCAAACAACGGTG,-1.15
9,TTGAAGAATTGTAACAGTGCTG,0.627
10,TGAAGAATTGTAACAGTGCTGA,-0.218
11,TAATGGTCAACACTGCATCATA,-1.31
12,TTGAATTGTAGATGGTTCCAAA,-0.33

# Biological target: GYG1
# Test: as above
# Conditions: shRNA
row,Sequence,sensor-assay potency score (higher = more potent)
1,TACAGAACTGAACAAAAGCATT,-1.48
2,TAACAGACTTTTCTCAACCCAG,-0.49
3,TTTAATGAAAACCTCTAGCAAC,-1.05
4,TTACATATGAGCAGGTGTCTTT,-0.417
5,TTGCTCAGAAGCAAGATGCAAC,-0.936
6,TCTAGCAACTGTAACAGACTTT,-0.0429
7,TTACTGTACACAGAAAACTGGT,-0.292
8,TTGAAGCAGAGGTAAAACGTTG,-0.811
9,TAACCATCAGAGAACACACTGC,0.344
10,TACTGTGTAAGCGACCAGCAGT,-0.399
11,TTTAAGAACTGATACAGCCATC,-1.1
12,TTAATATCTTGAGTTTCCCTTA,-0.312

# Biological target: H2AFZ
# Test: as above
# Conditions: shRNA
row,Sequence,sensor-assay potency score (higher = more potent)
1,ATAATGTCTGTACAAAACCAAA,-1.91
2,TTGAACTTATCCACCAGAGTGG,-0.27
3,TAAACTTCCAACTTGCTCAAAT,-0.831
4,TTAGGTGTCGATGAATACGGCC,-0.494
5,TTTACCTTTAAGTCTTTTGATG,-0.972
6,TTAAACTTCCAACTTGCTCAAA,-1
7,TAGATTTTAGGTGTCGATGAAT,-1.16
8,TAGCAAGTTGCAAGTGACGAGG,-0.877
9,TTTGAAGCCACAGTAACACTTA,0.62
10,TTTGTCTTGGCCTTTCCGGAGT,-0.897
11,TTTAGGTGTCGATGAATACGGC,-0.619
